PubChem BioAssay
Values without a mark were called inactive. Calls of active or inactive are those of the source. Rule as the data show it: active = inhibition above about 33%; inactive = the rest.

Assay: compounds suppressing VP16-driven luciferase signal – cell-based, luminescence, high throughput, counter-screen for LRH-1 inverse agonist project (AID 651615)
Conditions: Gal4-VP16 luciferase reporter cells, at 3.6 µM, active compounds read high

Row | SMILES | inhibition
1 | COc1ccc(NC(=O)CSc2n[nH]c(-c3ccccn3)n2)cc1 | 2.72%
2 | Cc1cc(S(=O)(=O)NCc2ccncc2)c(C)cc1Br | 41.4% (active)
3 | Cc1onc(-c2c(F)cccc2Cl)c1C(=O)Nc1cccc2nsnc12 | 27.2%
4 | O=C(Nc1ccc2oc(-c3cccnc3)nc2c1)c1ccc([N+](=O)[O-])o1 | -5.53%
5 | COc1cc(C(=O)NN=Cc2ccc(N(C)C)cc2)cc(OC)c1OC | 22.3%
6 | COc1ccc(CCNC(=O)CSc2nn3c(=O)c(C)nnc3s2)cc1OC | -10.1%
7 | CCOC(=O)C1CCCN(S(=O)(=O)c2ccc(S(=O)(=O)N(CC)CC)cc2)C1 (stereo not given) | 49.5% (active)
8 | COc1ccc(/C=C/C(=O)c2cc(F)ccc2OC(=O)c2ccccc2C)cc1OC | 40.4% (active)
9 | Cc1cc(C(=O)CSc2nnnn2-c2ccccc2)c(C)n1-c1ccc2c(c1)OCO2 | 27.6%
10 | O=[N+]([O-])c1cccc(-c2ccc3nnc(SCc4cccnc4)n3n2)c1 | 19.4%
11 | O=c1cc(C2CCCCC2)[nH]c(=O)[nH]1 | 2.19%
12 | COc1cc(CSc2nnnn2-c2ccc(C)cc2)cc(OC)c1OC | 44.8% (active)
13 | N#Cc1cc(Br)ccc1N=C1CCCN1c1ccccc1 | 0.34%
14 | Cc1onc(-c2cccc(Cl)c2Cl)c1C(=O)O/N=C(\N)c1ccc([N+](=O)[O-])o1 | -4.83%
15 | CCc1c(O)nc(SCC(=O)Nc2ccccc2C)n(-c2ccc(C)cc2)c1=O | -1.84%
16 | O=c1c2ccc(Cl)cc2nc(-c2cccc(C(F)(F)F)c2)n1O | 46.2% (active)
17 | CC1CCCC(C)N1C(=O)COC(=O)Cc1ccc(F)cc1 (stereo not given) | 3.23%
18 | CCOc1ccc(NC(=O)COC(=O)CC2CCCCC2)cc1 | -6.37%
19 | CN1CCN(C2=C(Cl)C(=O)N(c3ccc(Cl)c(Cl)c3)C2=O)CC1 | -5.07%
20 | CC(=O)Nc1ncc(Cc2cc(Cl)ccc2Cl)s1 | 2.54%

Row | SMILES | inhibition
21 | COc1cc(NC(=O)CN2C(=O)NC(c3ccccc3)(c3ccccc3)C2=O)c(C)cc1[N+](=O)[O-] | 9.47%
22 | C/C(=N\NC(N)=S)c1ccc(Cl)s1 | 21.2%
23 | Cc1ccc(C)c(NC(=O)CSc2nnc(-c3ccccc3)n2N)c1 | -20.5%
24 | CC(=O)Nc1ccc(NC(=O)CSc2nnnn2C2CCCCC2)cc1 | -1.05%
25 | COc1ccc(/C=N/NC(=O)c2cc(-c3ccc(C)cc3C)nc3ccccc23)cc1COC(C)=O | -17.4%
26 | CCC(=O)N1CCN(c2ccc(Cl)cc2NC(=O)c2ccc([N+](=O)[O-])o2)CC1 | 4.86%
27 | O=C(Cc1c(Cl)cccc1Cl)Nc1ccncc1 | -10%
28 | O=[N+]([O-])c1ccc(/C=N/n2c(CO)nc3ccccc32)s1 | 2.51%
29 | COc1ccc(CCNC(=O)CSc2nc(O)c(CCC(C)C)c(=O)[nH]2)cc1OC | -12.8%
30 | COc1cccc2sc(N3CCN(C(=O)c4ccc([N+](=O)[O-])o4)CC3)nc12 | -23.4%
31 | Cc1ccc(Nc2nc(-c3cccnc3)nc3ccccc23)cc1 | 14%
32 | CC(C)(C)c1ccc(C(=O)Nc2ccc(C(=O)NCc3cccnc3)cc2)cc1 | 61% (active)
33 | CC(=O)Nc1cc(-c2ccc(S(C)(=O)=O)cc2)cn2c(-c3ccc(F)c(Cl)c3)cnc12 | 3.98%
34 | O=C(C1=C[C@@H](C2CCCCC2)C[C@@H](OCc2ccc(CO)cc2)O1)N1CCN(Cc2ccc3c(c2)OCO3)CC1 | 4.7%
35 | O=C(CN(Cc1ccccc1)C(=O)CCl)c1cccc(Br)c1 | -1.2%
36 | COc1cc(C(=O)NC2CCN(C)CC2)ccc1Nc1ncc2c(n1)N(CCc1ccccc1)CCC(=O)N2C | -166%
37 | O=c1c2ccccc2ncn1Cc1ccco1 | 0.81%
38 | CCc1nc(SCC(=O)c2ccccc2)c2ccccc2n1 | -18.1%
39 | CCc1ccccc1NC(=O)CSc1nnc([C@@H](NC(=O)OC(C)(C)C)C(C)C)o1 | 0.4%
40 | Cc1sc2ncnc(NCC(O)c3ccc([N+](=O)[O-])cc3)c2c1C (stereo not given) | 42.1% (active)
